Results from PubChem BioAssay (NCI).
About 83,000 compounds went through this panel and 20% of them were active in at least one assay; those are over-represented in the sample as a whole.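 Values shown are percent growth following 48 h exposure of cells in 96-well plates to a single concentration of compound; below 10 was considered active.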 A number with no mark means an inactive call. The source made the active and inactive calls.

Legend:
Experiment in all cases: NCI-60 one-dose screen, 48 h (100 = growth as untreated, 0 = no growth, -100 = all killed)
Conditions in all cases: 10 µM unless noted
[1] = test system: HCT-15 colon
[2] = test system: HT29 colon
[3] = test system: SNB-75 CNS
[4] = test system: SNB-19 CNS
[5] = test system: U251 CNS
[6] = test system: PC-3 prostate
[7] = test system: SK-MEL-5 melanoma
[8] = test system: UACC-62 melanoma
[9] = test system: LOX IMVI melanoma
[10] = test system: SK-MEL-28 melanoma

Row | SMILES | growth [1] | growth [2] | growth [3] | growth [4] | growth [5] | growth [6] | growth [7] | growth [8] | growth [9] | growth [10]
1 | NCCCNc1nc2ccccc2c2c(=O)c3cc(C(F)(F)F)ccc3sc12 | -55.7% (active) | -23.4% (active) | 60.1% | 30.4% | -55.7% (active) | 37.3% | 45.8% | 95.1% | -97.7% (active) | 81.2%
2 | Cc1ccc(C(C)C)cc1C(=O)C[n+]1ccccc1 | 99.7% | 88.2% | 95% | 106% | 104% | 99.1% | 106% | 106% | 100% | 97.3%
3 | NCCCNc1nc2ccccc2c2c(=O)c3cc(F)cc(F)c3sc12 | 77% | -49.7% (active) | 74.7% | 87.1% | -69.2% (active) | 73.8% | 92.3% | 103% | 60% | -87.1% (active)
4 | CC(=O)c1ccc(Nc2nc(C(C)=O)c(C)s2)cc1 | 97.4% | 100% | 73.6% | 97.5% | 100% | 95.3% | 99.9% | 96.1% | 99.9% | 103%
5 | Cc1nc2ccccc2n1-c1ncnc2c1CC(C)c1ccccc1N2C (stereo not given) | 75.4% | 59.5% | 70.3% | 86% | 78.8% | 67.2% | 91.3% | 71.2% | 82.7% | 91.7%
6 | O=C(CCCCCCSc1nc(-c2ccccc2)cc(-c2ccccc2)n1)NO | 32.6% | 8.32% (active) | 21.2% | 47.3% | 35% | 49.7% | 9.17% (active) | 12.8% | 3.67% (active) | 39.9%
7 | COC(=O)CCC/C=C\C[C@H]1C=CC(=O)/C1=C/C[C@@H](O)CCc1cccc(C(F)(F)F)c1 | -5.76% (active) | -30.6% (active) | 97.9% | 4.49% (active) | -84.3% (active) | -39% (active) | -83.3% (active) | -60% (active) | -64.2% (active) | -45.9% (active)
8 | O=c1c2cc(C(F)(F)F)ccc2sc2c(NCCCNCCO)nc3ccccc3c12 | -67.2% (active) | -41.4% (active) | 56.9% | 23.2% | -60.6% (active) | 23% | 38.3% | 74.8% | -95.6% (active) | 55.5%
9 | CS(=O)(=O)N(c1cc(-c2ccc3ncnc(Nc4ccc(F)c(Cl)c4)c3c2)cnc1Cl)S(C)(=O)=O | 29.5% | 31.5% | -4.86% (active) | 50% | 38.2% | 34.8% | 31.3% | 10.3% | 32.2% | 23.5%
10 | CCOC(=O)Nc1ccc(-c2nc(-c3cccc(OC)c3)c(-c3ccnc(Br)c3)[nH]2)cc1 | 5.65% (active) | 25.7% | 32.6% | 46.1% | 39% | 11.2% | 25.7% | 21.2% | 4.57% (active) | 42%
11 | O=C(CS(=O)c1oc(-c2cccs2)nc1S(=O)(=O)c1ccc(Br)cc1)c1ccccc1 (stereo not given) | 101% | 102% | 79.9% | 86.9% | 88.2% | 85.5% | 97.7% | 88.4% | 104% | 105%
12 | Oc1ccc(CCl)c2cccnc12 | 36.6% | 104% | 64.7% | 80.6% | 59.7% | 83.6% | 89.9% | 100% | 55% | 82.9%
13 | COc1cccc2c(=O)c3c(sc12)c(NCCCN)nc1ccccc13 | 28.9% | -29.3% (active) | 58.2% | 51% | 39.5% | 55.9% | 85.9% | 88.3% | -81.7% (active) | 91.4%
14 | O=C(S)CNC(=O)c1ccccc1 | 112% | 99.5% | 96.3% | 94.9% | 95.3% | 91.2% | 99.7% | 106% | 98.2% | 104%
15 | O=C(Nc1ccc(Br)cc1F)c1cc(Br)ccc1O | 4.49% (active) | 59.3% | 1.84% (active) | 19.6% | 13.8% | 11.9% | -93.7% (active) | -31.4% (active) | 6.99% (active) | 8.29% (active)
16 | CCc1ccc(Oc2c(-c3ccc(OCc4ccc(Cl)cc4)cc3O)nn(C)c2C(F)(F)F)cc1 | 4.91% (active) | -11.1% (active) | -0.904% (active) | 18.2% | 1.22% (active) | -6.54% (active) | -76.4% (active) | -2.19% (active) | -24.6% (active) | 20.1%
17 | O=C(N=c1oc2ccccc2cc1-c1cc2ccccc2[nH]1)Nc1ccc(Cl)cc1 | 107% | 99.8% | 78.3% | 97.3% | 104% | 86.8% | 99.6% | 83% | 94.2% | 100%
18 | S=c1nc(-c2ccccc2)oc(=NC2CCCCC2)n1C1CCCCC1 | 16.1% | 49.5% | 68.2% | 28.7% | 18.8% | 3.69% (active) | 66.1% | 70.9% | 30.1% | 107%
19 | COc1ccc2c(c1)c(-c1ccc(-c3cn(C)c4ccc(OC)cc34)o1)cn2C | 56.2% | 72.7% | 71.4% | 33.3% | 15% | 3% (active) | -2.83% (active) | 12.4% | 53.2% | 83.6%
20 | N[C@@H](Cc1ccccc1)[C@@H](O)C(=O)NCc1ccc(F)cc1 | 103% | 110% | 90.1% | 97.6% | 104% | 106% | 102% | 94.5% | 105% | 108%
21 | CCCCCCNC(=O)Oc1ccc(/C(=C(\C)c2ccc(Cl)cc2)c2ccc(OCCN3CCCCC3)cc2)cc1 | 8.87% (active) | -10.1% (active) | 59.5% | 68% | 34.7% | 29.6% | 25% | 54.5% | 3.75% (active) | 29.4%
22 | O=C(COc1ccc(/C=C2\Cc3ccc(Cl)cc3C2=O)cc1)Nc1nc2ccccc2s1 | 106% | 116% | 88% | 98% | 97.8% | 92% | 105% | 98.2% | 72.8% | 108%
23 | COc1ccc(CNC(=O)C(=O)[C@H](Cc2ccccc2)NC(=O)c2[nH]c3ccccc3c(=O)c2C)cc1 | 103% | 108% | 87.4% | 100% | 100% | 95.1% | 100% | 95.6% | 102% | 103%
24 | COc1ccc(N2C(=O)C(Oc3ccccc3)C2c2ccc(C)cc2)cc1 (stereo not given) | 91.2% | 97.8% | 97.7% | 101% | 90.1% | 97.6% | 104% | 102% | 98.1% | 99.5%
25 | COc1ccc(-n2c(N)c(-c3nc4ccccc4[nH]3)cc(C#N)c2=O)cc1 | 89.4% | 90.2% | 60.5% | 78.9% | 103% | 85.4% | 90.9% | 102% | 98.2% | 100%
26 | CCCCCCCCCCCCCCCCCCOc1ccccc1CC(=O)OCC[N+](CC)(CC)CC | 80.9% | 13.1% | 22.5% | 11.4% | 14.4% | 18.3% | -3.62% (active) | 21.4% | -57.6% (active) | 31.5%
27 | CC(=O)N1CCN(c2ccc(OCC3CO[C@](Cn4ccnc4)(c4ccc(Cl)cc4Cl)O3)cc2)CC1 (stereo not given in full) | 75% | 80.6% | 79.6% | 97.2% | 87.4% | 76.5% | 14.5% | 57.2% | 91.6% | 106%
